High-throughput results from PubChem BioAssay.
NADH coupling: inhibitors of PK/LDH coupling enzymes, profiling panel, artefact control, biochemical, MLSMR library; 65,000 tested, 0.02% active; AID 774, 2007; coupled PK/LDH NADH assays, four targets; IC50, µM (titrated, usually from 10 µM), for inactives: at the highest dose inhibition;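 active = single-dose screening hits from any of four coupled enzyme assays that gave an IC50 when retested across doses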;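 note: the DPM-DC format reads NADH fluorescence rather than 340 nm absorbance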
MK inhibit: S. pneumoniae MK inhibitors, primary screen, biochemical, PK/LDH-coupled NADH absorbance. purified MK, PK/LDH-coupled NADH absorbance 340 nm. mevalonate kinase [Streptococcus pneumoniae D39]. 65,000 tested, 0.48% active. inhibition, % at 10 µM;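 active = ranked among the strongest by inhibition in the single 10 µM screen, a fixed top-ranked set picked for dose follow-up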
Abs 340nm: compound light absorbance at 340 nm, profiling panel, artefact control, biochemical, MLSMR library, data from PS, PMK, MK assays. compound absorbance at 340 nm, fold over control. fold change at 10 µM. 65,000 tested, under 10 active;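 active = at 10 µM dose, initial 340 nm absorbance at least 2 fold that of control wells; inactive = change under 2 fold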;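 note: initial absorbance extrapolated from kinetic A340 decline of NADH oxidation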
DPM-DC inhibit: S. pneumoniae DPM-DC inhibitors, primary screen, biochemical, PK/LDH-coupled NADH fluorescence. diphosphomevalonate decarboxylase (Streptococcus pneumoniae D39). purified DPM-DC. calls only at 10 µM. 65,000 tested, 0.49% active. AID 556, 2006;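 active = the 320 compounds with the highest percent inhibition in the single-dose primary screen, excluding strongly autofluorescent ones, cut at about 32% in these data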;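 note: kinetic rate of NADH fluorescence loss reporting ADP formed by the decarboxylase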
Fluor 339 460: intrinsic fluorescence of library compounds, ex339/em460 – biochemical, MLSMR library, data from DPM-DC assay, artefact control, profiling panel | AID 709, 2007 | compound autofluorescence, ex339/em460 nm, NADH buffer; active compounds read high; 1 = no-compound wells, NADH background | 65,000 tested, 5.5% active | fluorescence fold increase at 10 µM;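 active = at 10 µM, mean starting fluorescence two-fold or more over control wells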;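 note: signal is the first read of a kinetic run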
Spn PMK inh: S. pneumoniae PMK inhibitors, primary screen, biochemical, mevalonate pathway, pilot trial included; inhibition, % at 10 µM; purified PMK, PK/LDH-coupled NADH absorbance 340 nm; 65,000 tested, 0.49% active;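 active = top-ranked compounds by inhibition in the single 10 µM screen, taking a fixed number of the strongest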;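 note: 0% = full reaction with DMSO carrier and 100% = background rate without enzyme reaction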
* hit, by the source's call; i = inactive; / = no result shown. Shown are actives, neighbours in structure and some others; about 6.8% of the full set was active somewhere.

SMILES	NADH coupling	MK inhibit	Abs 340nm	DPM-DC inhibit	Fluor 339 460	Spn PMK inh
COc1ccc(C2C(C#N)=C(SC)NC3=C2C(=O)CC(C)(C)C3)cc1 (configuration not stated)	4%	4	1.1	i	1.1	3
COc1cc2cc(CN(CCCO)S(=O)(=O)c3ccccc3)c(=O)[nH]c2cc1OC	3%	5	1.1	/	3.9*	0
CCCCOn1c(C)c(C(=O)OCC)c2c3nonc3ccc21	2%	0	0.99	i	2.6*	14
N#CC12CCCCC1CC1CCCCC1(C#N)N2Cc1cccnc1 (configuration not stated)	2%	5	1.1	i	1.1	0
O=C1CC(Cc2ccccc2)C(=O)N1CCCn1ccnc1 (configuration not stated)	3%	i	1.1	i	0.68	i
Nc1c(C(=O)CCC(=O)O)oc2ccc(Cl)cc12	8%	0	1.1	i	1.6	12
Cc1ccc(Cl)cc1N1CCN(C(=O)CCS(=O)(=O)c2cccc3nonc23)CC1	3%	10	1.1	i	1.1	0
COc1ccc(-c2cn3cc(Cl)ccc3n2)cc1OC	3%	0	1.1	/	4.8*	5
COc1ccc2[nH]c(=O)c(CN(C)C(=O)COc3ccccc3)cc2c1	15%	11	1	/	3.4*	18
CCOc1ccc(S(=O)(=O)Nc2nc3ccccc3nc2N2CCN(C)CC2)cc1	12%	9	1.1	i	1.7	4
O=S(=O)(c1ccc2c(c1)C(=NO)c1cc(S(=O)(=O)N3CCCCC3)ccc1-2)N1CCCCC1	6%	9	1	i	2*	8
Cc1cc(NC(=O)CSc2cn(C)c3ccccc23)no1	5%	4	1	i	1.1	8
CC1(C)CC(=O)C(C=NCCN2CCN(C(=O)C34CC5CC(CC(C5)C3)C4)CC2)=C(O)C1	2%	0	1	i	1.1	6
CCOC(=O)Nc1cc(=O)c2ccccc2o1	3%	2	1	i	1.6	0
CC(C)(C)OC(=O)NCCC(=O)Oc1ccc2ccc(=O)oc2c1	8%	6	1	/	2.3*	9
COC(=O)c1c(NC(=O)c2ccc(Br)o2)sc(C)c1C	8%	1	1	i	1.9	8
COc1ccc2[nH]c(=O)c(CN(C(=O)NC3CCCCC3)C3CCCCC3)cc2c1	12%	2	1.1	i	2.8*	13
Cc1cccc(NC(=O)c2cc(-c3ccco3)nc3ccccc23)n1	4%	1	1.1	/	4.9*	6
C=C(CC)C(=O)c1ccc(OCC(=O)O)c(Cl)c1Cl	2%	8	0.98	i	1	5
Cc1sc2nc(CN(Cc3cccs3)C(=O)NC3CCCCC3)[nH]c(=O)c2c1C	2%	2	1	i	1	4
c1ccc(-c2noc(-c3ccco3)n2)nc1	9%	10	1	i	1.1	11
N#Cc1c(N2CCN(C(=O)c3ccco3)CC2)nc(-c2ccccc2)c2c1CCCC2	3%	1	1.1	/	2.2*	5
Cc1cc2n(n1)C(c1sccc1C)Nc1c(C)cccc1-2 (configuration not stated)	4%	5	1	i	2.1*	6
CCN(CC)C(=O)COc1cccc2ccccc12	8%	3	1	i	1.2	22
Cc1ccc(-c2nc3ccccc3[nH]2)s1	2%	11	1.1	/	2.5*	6
SMILES	NADH coupling	MK inhibit	Abs 340nm	DPM-DC inhibit	Fluor 339 460	Spn PMK inh
CCOC(=O)C1CCN(Cc2ccc(OC)cc2OC)CC1	18%	51*	1.1	i	1.1	0
CN(CCc1ccccn1)S(=O)(=O)c1ccccc1F	5%	16	1.1	i	1	0
CCCc1cc(=O)[nH]c(SCC(=O)Nc2cc3c(cc2C(C)=O)OCO3)n1	16%	12	1.1	i	2.1*	5
CCOC(=O)c1[nH]c2ccc(OCC)cc2c1NC(=O)CN1CCCC(C)C1 (configuration not stated)	5%	3	1.1	/	3.9*	6
CCn1cc(C(=O)NCc2ccccn2)c(=O)c2cc(F)c(N3CCN(C)CC3)cc21	5%	3	1.1	i	1.9	1
Cc1ccc(-c2cc(-c3nnc(SCC(=O)N(C)CCC#N)n3N)c3ccccc3n2)cc1	9%	8	1.1	/	4.2*	10
Clc1c(-c2nnc3n2CCCCC3)sc2ccccc12	5%	0	1	i	1.1	14
Nn1c(Nc2ccccc2)nc2ccccc2c1=O	3%	4	1	i	1.1	5
N#CCCN(C1CCCCC1)S(=O)(=O)CCOc1ccccc1	7%	12	1	i	1.1	8
Cc1cc(N2CCOCC2)nc2ccc(NC(=O)CCC(=O)N3CCC(C)CC3)cc12	7%	4	1	/	4.8*	10
CCOc1ccccc1NC(=O)c1nc[nH]c1C(=O)Nc1ccccc1OCC	10%	5	1.1	/	5.2*	15
CCCc1nc(S(=O)(=O)Cc2ccc(Cl)cc2Cl)n[nH]1	5%	2	1	i	1.1	12
Cc1ccc(OCC(=O)Nc2ccc(-c3nc4ncccc4o3)cc2)c(C)c1	0%	0	1.2	/	2.2*	0
CCN1CCN(c2ncnc3c2sc2nc(N4CCOCC4)c4c(c23)CCC4)CC1	14%	14	1.1	i	1.6	0
O=C(NC1CCCCC1)c1nc2c(nnn2Cc2ccccc2Cl)c(=O)[nH]1	3%	10	0.98	i	1	12
O=C(CSc1nc2ccccc2c(=O)[nH]1)Nc1ccc(S(=O)(=O)N2CCCC2)cc1	2%	2	1	i	1.1	4
CC(C)Oc1snc(Cl)c1C(N)=O	6%	3	0.98	i	1.6	14
CC(=O)N(CC(=O)O)c1ccccc1C(=O)O	3%	9	1	i	1.1	0
O=C(NCC1CCCO1)c1cc(-c2ccco2)nc2ccccc12 (configuration not stated)	9%	8	1.2	/	5*	9
CC(=O)OCC(=O)c1ccc2ccn(C(C)=O)c2c1	2%	0	1	/	3.4*	16
